PTHR1 agonist = qHTS for PTHR1 Agonists: Primary Screen | Parathyroid hormone/parathyroid hormone-related peptide receptor (Homo sapiens), Q03431 | HEK293 GP2 PTHR1 cells, GloSensor cAMP luminescence, 1 h | Potency, µM (top dose mostly 115 µM), most hits filed as activators | 410,000 tested, 0.075% active | AID 743266, 2014; further: nearly all actives have a fitted effect of over 55% in size
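HEK-293-derived GP2 cells expressing PTHR1 and a GloSensor cAMP reporter, 3,000/well, plated overnight, given luciferin plus IBMX (each 0.5 mM as added) for 1 h at 37 °C, then compound for 1 h at 37 °C. Luminescence was read after 15 min at room temperature.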
RGS4 inhibitor = Inhibitors of Regulator of G Protein Signaling (RGS) 4: qHTS | Transcreener GDP fluorescence polarization, RGS4-accelerated GTP hydrolysis | Potency, µM (doses to about 114 µM), most hits filed as inhibitors | 390,000 tested, 0.039% active; further: nearly all actives have a fitted effect of over 75% in size
Target sequence (P49798 whole entry, looked up): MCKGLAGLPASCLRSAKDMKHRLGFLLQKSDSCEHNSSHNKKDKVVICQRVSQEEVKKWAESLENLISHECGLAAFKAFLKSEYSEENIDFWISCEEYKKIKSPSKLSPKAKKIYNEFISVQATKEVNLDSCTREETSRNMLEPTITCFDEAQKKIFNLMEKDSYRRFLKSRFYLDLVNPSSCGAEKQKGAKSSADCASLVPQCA
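MLSMR compounds (23 nl, pin-transferred) preincubated 10 min at room temperature with a 500nM (2x) first reagent, then RGS4 at 900nM (2x) plus Transcreener GDP mix added; fluorescence polarization (620/688 nm) read before and after 90 min at 30 °C.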
B2AR arrestin = qHTS assay of beta-arrestin-biased ligands of beta2-adrenergic receptor. Beta-2 adrenergic receptor (Homo sapiens), P07550. beta-arrestin recruitment to beta2AR, cell-based reporter. Potency, µM (doses to about 46.1 µM), actives largely listed as activators. 330,000 tested, 0.02% active. AID 492947, 2010; further: nearly all actives have a fitted effect of over 65% in size
Target sequence (P07550 whole entry, looked up): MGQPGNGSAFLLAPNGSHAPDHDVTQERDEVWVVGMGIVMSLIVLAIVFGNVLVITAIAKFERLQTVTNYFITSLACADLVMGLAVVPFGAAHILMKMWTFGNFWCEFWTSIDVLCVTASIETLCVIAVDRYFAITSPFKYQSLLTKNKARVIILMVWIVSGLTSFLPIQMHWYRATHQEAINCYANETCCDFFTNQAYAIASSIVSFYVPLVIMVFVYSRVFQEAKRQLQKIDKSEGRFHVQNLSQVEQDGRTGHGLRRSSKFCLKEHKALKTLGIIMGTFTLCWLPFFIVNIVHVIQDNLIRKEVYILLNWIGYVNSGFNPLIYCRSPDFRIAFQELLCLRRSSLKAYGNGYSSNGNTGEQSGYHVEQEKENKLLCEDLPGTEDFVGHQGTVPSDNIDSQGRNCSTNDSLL
D3 ag = qHTS of D3 Dopamine Receptor Agonist: qHTS; D(3) dopamine receptor (Homo sapiens), P35462; max activation, %; D3R DiscoveRx beta-arrestin cells, luminescence, 90 min; 410,000 tested, 0.58% active; in the data active means max activation above about 30%
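Agonist mode: compounds and dopamine controls were applied to plated cells for 90 min at 37 degrees C after an overnight attachment at 1500 cells/well. Luminescent read-out followed 30 - 60 minutes at room temperature with DiscoveRx detection reagent.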
DRD3 antagonist = qHTS of D3 Dopamine Receptor Antagonist: qHTS; D(3) dopamine receptor (Homo sapiens), P35462; D3R cells, DiscoveRx beta-arrestin luminescence, antagonist mode; hits give low values; max response, negative = inhibition, %; 360,000 tested, 2.5% active; AID 652054, 2013; in the data active means max response below about -50%; inconclusive means no clear call, values can overlap the other calls
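Cells expressing the human receptor were seeded at 1500 cells/well, incubated overnight at 37 degrees C in 5% CO2, then exposed to library compounds with dopamine controls for 90 minutes at 37 degrees C before luminescent detection.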
BRCA1 expr act = qHTS Assay to Identify Small Molecule Activators of BRCA1 Expression; MCF7-BRCA1-FFLuc reporter, luminescence, 48 h; response scale: scaled: vehicle 0%, 10 µM genistein 100%; Potency, µM (top dose mostly 46.1 µM), usual class: activators; 380,000 tested, 1.1% active; further: nearly all actives have a fitted effect of over 80% in size
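48 h compound treatment of MCF7-BRCA1-FFLuc cells (phenol-red free MEM, 37 °C), then 15 min with luciferase substrate and luminescence imaging.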
Large screens that a line does not name were inactive; ! = not confirmed by another sample. An excerpt weighted towards active compounds, which were near 3.7% of everything screened. Unless noted, the call rests on the fitted dose curve; in most records, active means well fitted curve in the direction sought with a large enough effect; inconclusive means small, poorly fitted or top-dose-only effect, or another doubt; inactive means no such curve, though single readings can be large; an effect the other way counts as inactive or inconclusive.

O=C(NCCN1CCc2ccccc2C1)C1CCN(S(=O)(=O)N2CCC3(CC2)OCCO3)CC1	DRD3 antagonist -60
Brc1cccc(OCCCNC2CCCC2)c1	DRD3 antagonist -91
COc1cccc(OCc2cc(C(=O)NCc3ccccn3)no2)c1	BRCA1 expr act 13µM
c1ccc(C[C@H]2CNCCN2CCc2cccc3ccccc23)cc1	none
O=C(NN=Cc1ccccc1Cl)c1ccccc1	BRCA1 expr act 5.6µM (no result: RGS4 inhibitor, B2AR arrestin)
Nc1cc(OCc2ccccc2)ccc1OCc1ccccc1	BRCA1 expr act 11µM (no result: B2AR arrestin)
O=C(CSc1nc2c(oc3ccccc32)c(=O)n1CC1CCCO1)NCc1ccc(F)cc1 (stereo unspecified)	none
Cc1ccc(-c2noc(C3CCCN(C(=O)c4ccccc4)C3)n2)o1 (stereo unspecified)	BRCA1 expr act 10µM
O=C1NC(=S)SC1=Cc1cccs1	DRD3 antagonist inconclusive (no result: B2AR arrestin)
CCOc1ccc(-c2nc(SCC(=O)Nc3cc(F)ccc3F)n3[nH]c(=O)cc3n2)cc1	PTHR1 agonist inconclusive (no result: B2AR arrestin, DRD3 antagonist, BRCA1 expr act)
CCOc1ccc(C(=O)Nc2ccc3c(c2)OCCO3)cc1OC	BRCA1 expr act 10µM
O=C(NC(=S)Nc1cccc(Cl)c1Cl)C1CC1	none
CCCCCCSc1ccc(-c2nc3cc(C)ccn3c2NC2CCCCC2)cc1	none
CCCCCCSc1cccc(-c2nc3ccc(Cl)cn3c2NCCCC)c1	D3 ag 33! (no result: B2AR arrestin)
Cc1ccc(CN(Cc2ccco2)C(=O)COc2c(C)cc(C)cc2C)cc1	none (no result: B2AR arrestin, DRD3 antagonist)
COc1cccc(C2Nc3ccccc3C(=O)N2c2ccc(F)cc2)c1O (stereo unspecified)	BRCA1 expr act 7.94µM
COC(=O)[C@@]12C[C@@H](CC(=O)NCCC(C)C)C(=O)N(Cc3ccccc3)C1=CCC(C)(C)C2	none (no result: RGS4 inhibitor, B2AR arrestin, BRCA1 expr act)
Fc1cc(F)nc(NCc2ccccc2)n1	D3 ag 37
CC(=O)c1sc(NC(=O)c2ccc(F)cc2)nc1-c1ccccc1	BRCA1 expr act inconclusive
CCOC(=O)c1oc2ccc(/C=N/O)c(Cl)c2c1C	BRCA1 expr act 7.1µM
CC1CCN(S(=O)(=O)c2cccc(C(=O)NCc3cccs3)c2)CC1	none
Oc1ccc(/C=C/c2cnccn2)cc1	BRCA1 expr act 13µM
COc1ccc(C(CNC(=O)Cc2ccccc2F)N2CCCCC2)cc1 (stereo unspecified)	DRD3 antagonist inconclusive
CCC(=O)N1CCN(c2ccccc2NC(=O)Cc2ccc(Cl)cc2)CC1	DRD3 antagonist -74
COc1ccc(C2CC(=O)c3cnc(NC(=O)c4cc(OC)cc(OC)c4)nc3C2)cc1 (stereo unspecified)	none
Cc1cccc(NC(=O)CSc2nccn2-c2cccc(Cl)c2)c1C	none (no result: B2AR arrestin, DRD3 antagonist, BRCA1 expr act)
c1coc(CNc2ncnc3c2[nH]c2ccccc23)c1	none (no result: PTHR1 agonist, B2AR arrestin, D3 ag, DRD3 antagonist)
CC(C)CC1(C)NC(=O)N(CC(=O)Nc2ccc3c(c2)CCC3)C1=O (stereo unspecified)	PTHR1 agonist inconclusive, DRD3 antagonist -55.1
COC(=O)c1c(NC(=O)Cc2cccs2)sc(C(=O)NC2CCCCC2)c1C	BRCA1 expr act 3.16µM (no result: B2AR arrestin)
O=C(CC(c1ccccc1)c1cc(Br)ccc1O)NCC1(c2ccccc2)CCCC1 (stereo unspecified)	D3 ag 30 (no result: B2AR arrestin, DRD3 antagonist, BRCA1 expr act)
Cc1ccc(/C=N/N2CCN(Cc3ccc(C)cc3)CC2)cc1	none
COc1ccc(/C=C(/NC(=O)c2ccc(C)cc2)C(=O)N2CCCC2)cc1OC	none
CC1COc2c(N3CCN(C)CC3)c(F)cc3c(=O)c(C(=O)O)cn1c23 (stereo unspecified)	DRD3 antagonist -100.3
Cc1ccc(OCc2nc(-c3ccccc3)no2)cc1	BRCA1 expr act 8.9µM
CN(C)C(CNC(=O)c1ccc(-c2ccccc2)cc1)c1ccccc1 (stereo unspecified)	none
CCOc1ccc(NC(=O)CCN2CCN(c3ccccc3OC)CC2)cc1	RGS4 inhibitor inconclusive, DRD3 antagonist -91
Clc1cccc(CN2CCN(Cc3ccco3)CC2)c1	DRD3 antagonist -65.7
C=CCn1c2ccccc2c(=O)c2cc(C#CC3(O)CCCCC3)ccc21	BRCA1 expr act inconclusive
Cc1ccc(C(=O)Nc2ccon2)cc1S(=O)(=O)N1CCOCC1	D3 ag 32
CCC(C)[C@@H](NC(=O)OC(C)(C)C)c1nnc(S(=O)(=O)Cc2cccc(C)c2)o1 (stereo partly specified)	DRD3 antagonist -54
N#CCC(=O)NN	none (no result: PTHR1 agonist, RGS4 inhibitor, B2AR arrestin, DRD3 antagonist, BRCA1 expr act)
Cc1cc(-c2nnco2)c(C)n1-c1ccc(F)cc1	PTHR1 agonist 7.1µM
OCc1ccccc1-c1cnc2sc(NCc3ccc(F)cc3)nn12	none (no result: RGS4 inhibitor, B2AR arrestin)
Cc1ccc(C)c(OCc2cc(C(=O)NC3CCN(Cc4ccccc4)CC3)no2)c1	DRD3 antagonist -92.6
COc1ccc(NS(=O)(=O)c2cccc(C(=O)NCC(c3ccccc3)N(C)C)c2)cc1 (stereo unspecified)	DRD3 antagonist inconclusive
COc1ccc(CN2[C@@H](CC(=O)O)c3cc(C(F)(F)F)ccc3S2(=O)=O)cc1	none (no result: B2AR arrestin)
O=C(O)c1cccc(Nc2ccc([N+](=O)[O-])c3nonc23)c1	DRD3 antagonist -57
Cc1onc(-c2ccccc2)c1C(=O)Nc1nc(-c2ccccc2)cs1	PTHR1 agonist inconclusive, DRD3 antagonist -55.9
O=C(NC1CCN(Cc2ccccc2)CC1)c1cccc(S(=O)(=O)Nc2ccc(Br)cc2)c1	DRD3 antagonist -57
O=C(CNC(=O)c1cccs1)N/N=C/c1c(F)cccc1Cl	DRD3 antagonist -51
COc1ccc(CN(C)[C@H]2C[C@H]3c4[nH]c5ccccc5c4CCN3C[C@H]2[C@H](C)O)cc1	none (no result: RGS4 inhibitor, B2AR arrestin)
O=C(Nc1nc(-c2ccccc2)cs1)c1cccc([N+](=O)[O-])c1	DRD3 antagonist -69.1
O=C(Nc1ccc2c(c1)OCO2)N1CCN(c2ccccc2Cl)CC1	DRD3 antagonist inconclusive, BRCA1 expr act 10µM
CC1(C)OC(=O)N(c2ccccc2)C12C=Cc1c(ccc3ccccc13)O2 (stereo unspecified)	none
COc1ccc(F)cc1-c1cc(NC=O)c2ncc(-c3cccc(C(=O)N(C)C)c3)n2c1	D3 ag 52, DRD3 antagonist inconclusive (no result: RGS4 inhibitor, B2AR arrestin)
Cc1ccc(CN2CCN(/N=C\c3cccc([N+](=O)[O-])c3)CC2)cc1	DRD3 antagonist -56
CCOC(=O)c1oc2cc(C)cc(C)c2c1C	none

Screens as filed in PubChem.
